Test results: PubChem BioAssay AID1159580 (chemical genetic matrix, 2015)
Among all 5,500 compounds or so, about 2,000 (36%) were called active. Not shown: some 18% with an inconclusive outcome. No stated cut-off is given here; in the data, active means normalized growth mostly below about 0.91 (no sharp cut-off); inconclusive means no clear call, values can overlap the other calls; inactive means mostly above about 0.92. The list shows a part of the results.

Test: chemical genetic growth profiling, strain panel (AID 1159580);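 further: tested at 20 µM; growth read once vehicle control cultures reached saturation at 30 °C; 1 = growth at the plate median or of vehicle wells; lower values mean less growth of the strain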
Settings: growth OD

Measured: normalized growth

COc1ccc([C@@H]2CC(=O)c3c(O)cc(O)cc3O2)cc1O
inactive: S. cerevisiae deletion strains, locus YJR043C, strain POL32, hits give low values 0.966 | S. cerevisiae deletion strains, locus YJR066W, strain TOR1, hits give low values 0.95 | S. cerevisiae deletion strains, locus YJR075W, strain HOC1, hits give low values 1.03 | S. cerevisiae deletion strains, locus YKL009W, strain mrt4, hits give low values 1.01 | S. cerevisiae deletion strains, locus YKL068W, hits give low values 0.998 | S. cerevisiae deletion strains, locus YKL085W, strain MDH1 (second series), hits give low values 0.99 | S. cerevisiae deletion strains, locus YKL085W, strain MDH1, hits give low values 0.99 | S. cerevisiae deletion strains, locus YKL160W, strain elf1, hits give low values 0.954 | S. cerevisiae deletion strains, locus YKR001C, strain vps1, hits give low values 1 | S. cerevisiae deletion strains, locus YKR026C, strain gcn3, hits give low values 0.982 | S. cerevisiae deletion strains, locus YKR091W, strain srl3, hits give low values 0.973 | S. cerevisiae deletion strains, locus YLL001W, strain dnm1, hits give low values 0.947 | S. cerevisiae deletion strains, locus YLL026W, hits give low values 0.993 | S. cerevisiae deletion strains, locus YLL041C, strain sdh2, hits give low values 0.982 | S. cerevisiae deletion strains, locus YLR027C, strain aat2, hits give low values 1 | S. cerevisiae deletion strains, locus YLR039C, strain RIC1, hits give low values 1.06 | S. cerevisiae deletion strains, locus YLR058C, strain SHM2, hits give low values 1.01 | S. cerevisiae deletion strains, locus YLR102C, strain apc9, hits give low values 1.01 | S. cerevisiae deletion strains, locus YLR113W, strain HOG1, hits give low values 1.02 | S. cerevisiae deletion strains, locus YLR221C, strain rsa3, hits give low values 0.959 | S. cerevisiae deletion strains, locus YLR258W, strain gsy2, hits give low values 0.977 | S. cerevisiae deletion strains, locus YLR262C, strain YPT6 (second series), hits give low values 0.972 | S. cerevisiae deletion strains, locus YLR262C, strain YPT6, hits give low values 1.03 | S. cerevisiae deletion strains, locus YLR268W, strain sec22, hits give low values 1.06 | S. cerevisiae deletion strains, locus YLR320W, strain mms22, hits give low values 0.93 | S. cerevisiae deletion strains, locus YLR330W, strain CHS5, hits give low values 1.01 | S. cerevisiae deletion strains, locus YLR342W, strain FKS1 (second series), hits give low values 0.979 | S. cerevisiae deletion strains, locus YLR342W, strain FKS1, hits give low values 0.976 | S. cerevisiae deletion strains, locus YLR357W, strain rsc2, hits give low values 0.953 | S. cerevisiae deletion strains, locus YLR370C, strain arc18, hits give low values 0.97 | S. cerevisiae deletion strains, locus YLR371W, strain rom2, hits give low values 1.01 | S. cerevisiae deletion strains, locus YLR384C, strain iki3, hits give low values 0.972 | S. cerevisiae deletion strains, locus YLR418C, strain cdc73, hits give low values 0.937 | S. cerevisiae deletion strains, locus YML016C, strain PPZ1, hits give low values 1 | S. cerevisiae deletion strains, locus YML032C, strain rad52, hits give low values 0.991 | S. cerevisiae deletion strains, locus YML120C, strain ndi1, hits give low values 0.974 | S. cerevisiae deletion strains, locus YML124C, strain tub3, hits give low values 1.01 | S. cerevisiae deletion strains, locus YMR058W, strain fet3, hits give low values 0.969 | S. cerevisiae deletion strains, locus YMR078C, strain ctf18, hits give low values 1.01 | S. cerevisiae deletion strains, locus YMR125W, strain sto1, hits give low values 0.96 | S. cerevisiae deletion strains, locus YMR129W, hits give low values 0.988 | S. cerevisiae deletion strains, locus YMR205C, strain PFK2, hits give low values 0.952 | S. cerevisiae deletion strains, locus YMR223W, strain ubp8, hits give low values 0.978 | S. cerevisiae deletion strains, locus YMR231W, strain pep5, hits give low values 0.98 | S. cerevisiae deletion strains, locus YMR263W, strain SAP30, hits give low values 1.03 | S. cerevisiae deletion strains, locus YMR307W, strain GAS1, hits give low values 0.952 | S. cerevisiae deletion strains, locus YNL067W, strain RPL9B, hits give low values 1.03 | S. cerevisiae deletion strains, locus YNL071W, strain lat1, hits give low values 0.979 | S. cerevisiae deletion strains, locus YNL183C, strain NPR1, hits give low values 0.944 | S. cerevisiae deletion strains, locus YNL209W, strain ssb2, hits give low values 0.986 | S. cerevisiae deletion strains, locus YNL233W, strain BNI4, hits give low values 1 | S. cerevisiae deletion strains, locus YNL248C, strain rpa49, hits give low values 0.97 | S. cerevisiae deletion strains, locus YNL250W, strain rad50, hits give low values 1.02 | S. cerevisiae deletion strains, locus YNL271C, strain bni1, hits give low values 1.01 | S. cerevisiae deletion strains, locus YNL298W, strain CLA4, hits give low values 1.02 | S. cerevisiae deletion strains, locus YNL307C, strain MCK1, hits give low values 1.01 | S. cerevisiae deletion strains, locus YNL322C, strain KRE1 (second series), hits give low values 0.987 | S. cerevisiae deletion strains, locus YNR049C, strain mso1, hits give low values 0.973 | S. cerevisiae deletion strains, locus YNR052C, strain pop2, hits give low values 1.02 | S. cerevisiae deletion strains, locus YOL012C, strain htz1 1.12 | S. cerevisiae deletion strains, locus YOL147C, strain pex11, hits give low values 0.998 | S. cerevisiae deletion strains, locus YOR001W, strain rrp6, hits give low values 0.988 | S. cerevisiae deletion strains, locus YOR061W, strain CKA2, hits give low values 1 | S. cerevisiae deletion strains, locus YOR069W, strain VPS5, hits give low values 1 | S. cerevisiae deletion strains, locus YOR070C, strain gyp1, hits give low values 0.975 | S. cerevisiae deletion strains, locus YOR080W, strain dia2, hits give low values 0.979 | S. cerevisiae deletion strains, locus YOR083W, strain WHI5, hits give low values 0.934 | S. cerevisiae deletion strains, locus YOR106W, strain vam3, hits give low values 0.946 | S. cerevisiae deletion strains, locus YOR136W, strain idh2, hits give low values 1.01 | S. cerevisiae deletion strains, locus YOR144C, strain elg1, hits give low values 0.999 | S. cerevisiae deletion strains, locus YOR184W, strain ser1, hits give low values 0.986 | S. cerevisiae deletion strains, locus YOR231W, strain MKK1, hits give low values 1.02 | S. cerevisiae deletion strains, locus YOR265W, strain rbl2, hits give low values 0.983 | S. cerevisiae deletion strains, locus YOR270C, strain vph1, hits give low values 0.933 | S. cerevisiae deletion strains, locus YOR290C, strain snf2, hits give low values 0.924 | S. cerevisiae deletion strains, locus YOR316C, strain cot1, hits give low values 1 | S. cerevisiae deletion strains, locus YPL051W, strain arl3, hits give low values 0.967 | S. cerevisiae deletion strains, locus YPL055C, strain LGE1, hits give low values 1.02 | S. cerevisiae deletion strains, locus YPL078C, strain atp4, hits give low values 0.952 | S. cerevisiae deletion strains, locus YPL106C, strain sse1, hits give low values 0.965 | S. cerevisiae deletion strains, locus YPL240C, strain hsp82, hits give low values 0.997 | S. cerevisiae deletion strains, locus YPL256C, strain CLN2, hits give low values 1.03 | S. cerevisiae deletion strains, locus YPR119W, strain clb2, hits give low values 1.01 | S. cerevisiae deletion strains, locus YPR141C, strain kar3, hits give low values 1.01 | S. cerevisiae deletion strains, locus YPR163C, strain tif3, hits give low values 1.01 | S. cerevisiae deletion strains, locus YPR167C, strain met16, hits give low values 1 | S. cerevisiae deletion strains, strain wtn01, hits give low values 1.03 | S. cerevisiae strains, strain wild type, hits give low values 1.01
